DAX1 inh-1 – DAX1 (NR0B1) inhibition, primary screen. inhibition, % at 6.8 µM. actives 1.1% (n = 370,000). HEK293T StAR-luciferase reporter, SF-1/DAX-1 repression relief;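 active = inhibition above the mean over all tested compounds plus 3 SD, cut at about 3.6% in these data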;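 note: higher inhibition means more luminescence from relief of DAX-1 repression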
ssDAF-12 act – activators of S. stercoralis DAF-12 nuclear receptor | HEK293 ssDAF-12/GRIP1 lit1-tk-luc reporter, luminescence; % of 3 µM dafachronic acid response | activation, % at 6.8 µM | actives 1% (n = 370,000);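 active = activation above the mean over all tested compounds plus 3 SD, cut at about 0.9% in these data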
hcDAF-12 act – activates DAF-12 receptor from parasite H. contortus; HEK293 hcDAF-12 lit1-tk-luc reporter, luminescence; 0% DMSO, 100% Δ7-dafachronic acid; activation, % at 6.8 µM; actives 1.4% (n = 370,000); AID 652067;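 active = activation above the mean of all tested compounds plus 3 SD, cut at about 5.5% in these data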
PolyA inh – yeast polyadenylation inhibition; S. cerevisiae SKY197-pL101 polyadenylation reporter, beta-gal luminescence; efflux-impaired pdr1/pdr3 knockout yeast; score 100 = 6 SD above DMSO; activity score, % at 12 µM; actives 0.02% (n = 300,000);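 active = lowest replicate activity score at least 50, where 100 means six control SD above control mean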;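 note: yeast exposed to compound for 9 h at 30 °C; higher score means more reporter readthrough which indicates perturbed polyadenylation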
hgDAF-12 ag – agonists of H. glycines DAF-12 nuclear receptor. AID 687014. HEK293 GAL4-hgDAF12 UAS-luciferase reporter, agonist luminescence; normalized to butyrate control. actives 1.8% (n = 370,000). activation, % at 6.8 µM;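 active = activation above a cutoff set at the mean of all screened compounds plus 3 SD, cut at about 10% in these data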
DAX1 inh-2 – NR0B1 (DAX1) inhibition; P51843; HEK293 Gal4-DAX1 luciferase reporter, luminescence; inhibition, % at 6.75 µM; actives 0.99% (n = 340,000);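 active = inhibition above the mean over all tested compounds plus 3 SD, cut at about 4.2% in these data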;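 note: inhibition shows as a rise in luminescence from relieved DAX1 repression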
Target sequence (P51843 207-470 limits assumed): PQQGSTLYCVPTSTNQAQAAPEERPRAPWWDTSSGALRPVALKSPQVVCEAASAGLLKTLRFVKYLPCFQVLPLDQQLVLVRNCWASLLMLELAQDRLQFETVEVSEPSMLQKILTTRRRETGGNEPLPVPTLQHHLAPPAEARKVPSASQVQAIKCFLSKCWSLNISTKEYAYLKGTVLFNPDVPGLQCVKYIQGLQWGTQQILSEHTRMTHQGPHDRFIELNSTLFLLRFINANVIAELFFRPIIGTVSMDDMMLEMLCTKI
Numbers stand for hits; i = inactive; nt = no result shown. Only some compounds are listed: those with a hit (about 4.1% of all), similar ones and a draw of the others.

SMILES | DAX1 inh-1 | ssDAF-12 act | hcDAF-12 act | PolyA inh | hgDAF-12 ag | DAX1 inh-2
CC(C)Cc1nnc(NC(=O)C2=COCCO2)s1 | 3.8 | i | i | nt | i | i
Clc1cccc(CN2CCC3CC2c2cc(N4CCCCC4)ccc23)c1 (stereo not drawn) | i | i | i | nt | i | i
CN(c1ccccc1)S(=O)(=O)c1cccc(NC(=O)CCN2C(=O)C3CCCCC3C2=O)c1 (stereo not drawn) | i | 1.8 | i | i | i | i
Cc1ccc(C(=O)OCC(=O)NNC(=O)c2cccs2)c(O)c1 | i | i | i | i | i | i
CCOC(=O)c1c(-c2ccccc2)cn2c(C)cc(C)nc12 | i | i | i | i | 12 | i
O=C(O)c1ccccc1N/N=C\c1ccnc2ccccc12 | i | i | 6.4 | i | 12 | i
C/C(=N\NC(=O)c1ccco1)c1cc(Cl)sc1Cl | 3.8 | i | i | i | i | i
COc1ccccc1NC(=O)OC1CC2CC1[C@H]1CCCCN1[C@H]2C (stereo partly drawn) | i | i | i | nt | i | nt
CC(C)NC(=S)N/N=C/C1=CCC2CC1C2(C)C (stereo not drawn) | i | i | i | i | i | i
O=C(O)c1cccc(-n2cc(-c3cccc(C(F)(F)F)c3)cn2)c1 | i | i | i | i | 13 | i
S=C(Nc1ccc(Cl)cc1Cl)Nc1ccccc1Oc1ccccc1 | nt | nt | nt | i | nt | i
CC(C)C1C(c2ccccc2)NC(c2ccccc2)CC1(O)c1ccc(F)cc1 (stereo not drawn) | i | i | i | i | i | i
COc1ccc(Cc2c(-c3cccc(Br)c3)nc3cc(C)c(Br)c(C)n23)c(C)c1 | i | i | i | nt | i | nt
O=S(=O)(N1CCCCC1)n1nnc2cc3ccccc3cc21 | i | i | i | nt | i | nt
O=c1[nH]nc(Cc2ccc3ccccc3n2)c2ccccc12 | i | 1.0 | 6.5 | i | i | i
COCCn1c(Cc2ccccc2)nnc1SCC(=O)Nc1oc(C)c2c(C)n[nH]c(=O)c12 | i | i | i | i | i | i
Cc1nc(C)n(CC(=O)N2CCCC(C(=O)c3cccc4ccccc34)C2)n1 (stereo not drawn) | i | i | i | i | 11 | i
CCCCNC(=S)N/N=C1\C(=O)c2cccc3cccc1c23 | i | i | i | i | i | i
Nn1c(SCC(=O)Nc2cccc3ccccc23)nnc1-c1cc(-c2ccccc2)n[nH]1 | i | i | i | nt | i | nt
Cc1ccccc1C1c2[nH]c3ccccc3c2C[C@H]2C(=O)N(C3CC3)CC(=O)N12 (stereo partly drawn) | i | i | 6.4 | i | i | i
Cc1ccccc1CN1CCCCC(NC(=O)C(C)(C)C)C1=O (stereo not drawn) | i | i | i | nt | i | nt
COc1ccc(CCN2CN(S(=O)(=O)c3ccc(C)cc3)c3nc4ccccc4nc32)cc1OC | i | i | i | i | i | i
COc1ccc(Cn2c(=N)c(C(=O)NCC3CCCO3)cc3c(=O)n4ccccc4nc32)cc1 (stereo not drawn) | i | i | 5.7 | i | i | i
CS(=O)(=O)N1CCC(C(=O)Nc2ccc3c(c2)OCO3)CC1 | i | i | i | i | i | i
CCN(CC)C(CNC(=O)CSc1nnnn1-c1c(C)cccc1C)c1ccco1 (stereo not drawn) | 3.6 | i | i | nt | i | i
SMILES | DAX1 inh-1 | ssDAF-12 act | hcDAF-12 act | PolyA inh | hgDAF-12 ag | DAX1 inh-2
O=c1cc(N2CCc3ccccc32)[nH]c(=O)n1-c1ccc(Br)cc1 | i | i | 5.8 | i | i | i
O=C(Nc1ccc2c(c1)OCO2)c1c(F)cccc1F | i | i | i | i | 13 | i
CC(=O)OCCC(CC(C)C)NC(=O)[C@H](CC(C)C)NC(=O)OCc1ccccc1 (stereo partly drawn) | nt | i | i | nt | i | nt
CCOc1cc(/C=N/n2cnnc2)ccc1O | i | i | 6.5 | i | i | i
O=C1[C@@H]2Cc3c([nH]c4ccccc34)C(c3ccccc3)N2C(=O)CN1C1CC1 (stereo partly drawn) | i | i | i | i | i | i
COc1ccccc1C(=O)NC(=S)N1CCCc2ccccc21 | i | i | i | i | i | i
NC(=O)[C@@H]1CCCN1C(=O)c1cc(COc2ccc3c(c2)CCCC3)on1 | 4.5 | i | i | i | i | i
CC(C)c1ccc(N(C(=O)c2ccco2)C(C(=O)NC2CCCC2)c2ccncc2)cc1 (stereo not drawn) | i | i | i | i | 10 | i
O=C(NCCCCCCOC1=NS(=O)(=O)c2ccccc21)C(=O)Nc1ccccc1 | i | i | i | i | 11 | i
O=C(NCCc1ccccc1)C1CCC(Cn2c(=O)c3ccccc3n(Cc3cccc(Cl)c3)c2=O)CC1 (stereo not drawn) | i | i | i | i | i | 6.0
FC(F)(F)c1ccccc1Cc1c(-c2ccco2)nc2c3ccccc3ccn12 | i | i | i | nt | i | nt
c1ccc(-c2ccc3nnnn3n2)cc1 | i | i | i | i | i | i
C=C(c1cn(C(C)=O)c2ccccc12)c1cn(C(C)=O)c2ccccc12 | i | i | 5.7 | nt | i | i
Cc1cc(CNC(=O)c2ccc3nc(Cc4ccccc4F)oc3c2)nn1C | i | i | i | i | 11.5 | i
COCCNc1ccc(N2C(=O)C3CCCCC3C2=O)cc1[N+](=O)[O-] (stereo not drawn) | i | i | i | i | i | 4.6
CC(=O)/C=C1/C(=O)Nc2ccccc21 | i | i | 6.0 | i | i | i
COc1cccc(NC(=S)N(CCC(C)C)C(C)c2ccncc2)c1 (stereo not drawn) | i | i | i | i | i | i
CCCn1c(NCc2c[nH]c3ccccc23)nc2ccccc21 | i | i | i | i | i | i
O=C(NCc1ccccn1)c1ccc(Cl)c(S(=O)(=O)N2CCCCC2)c1 | i | i | i | i | i | i
COc1ccc(Cn2cc(CN3[C@H](C)COc4cc(Br)ccc4S3(=O)=O)nn2)cc1 | i | i | i | nt | i | nt
CC1Cc2ccccc2N1C(=O)c1nn(C)cc1Br (stereo not drawn) | i | i | i | i | i | i
COc1ccc(C=Cc2ccc3ccccc3n2)c(OC)c1 | i | i | i | nt | i | i
c1ccc(-c2nc3ccccc3c3nc4ccccc4n23)cc1 | i | i | i | i | i | i
COCCN1CCN(C(=O)c2cc(COc3ccc(F)c(F)c3)on2)CC1 | i | i | i | i | i | i
CC(C)CNC(=O)OCc1cn(Cc2cccc(F)c2)nn1 | i | i | i | nt | i | nt
SMILES | DAX1 inh-1 | ssDAF-12 act | hcDAF-12 act | PolyA inh | hgDAF-12 ag | DAX1 inh-2
Clc1ccc(/C=N/Nc2ccccn2)cc1 | i | i | i | i | i | i
CC(CN1CCN(Cc2ccccc2)CC1)c1ccccc1 (stereo not drawn) | i | i | i | i | i | i
FC(F)(F)c1nnc2ccc(NCc3cccnc3)nn12 | i | i | i | i | i | 7.9
C/C(=C\c1ccccc1)C(=O)Nc1cc(C)on1 | i | i | i | i | 11.0 | i
CCn1c2ccccc2c2cc(NC(=O)COC(=O)c3ccc(F)cc3Cl)ccc21 | i | i | i | nt | i | nt
FC(F)(F)C1=NNC(c2ccc3ccccc3c2)=NN1 | i | i | i | nt | 11.7 | i

Screens as filed in PubChem.
